# Source: PubChem BioAssay (NCATS)
# Results filed as inconclusive are left out. Active and inactive are the calls of the source. Unless noted, the call rests on the fitted dose curve; in most records, active means well fitted curve in the direction sought with a large enough effect; inconclusive means small, poorly fitted or top-dose-only effect, or another doubt; inactive means no such curve, though single readings can be large; an effect the other way counts as inactive or inconclusive.
# Key:
# [1] = Counterscreen for APE1 Inhibitors: Fluorescent Dye Displacement Validation Assay (AID 1707);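 further: plate controls were ThO with dsDNA and no compound for no effect and ThO without dsDNA for full effect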
# In short: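 Thiazole Orange (250 nM) bound to 50 nM TAMRA-labelled dsDNA with tetrahydrofuran abasic site; displacement by DNA-binding compounds lowers fluorescence. Buffer 50 mM Tris-HCl pH 7.5, 50 mM NaCl, 2 mM MgCl2, 0.01% Tween-20; endpoint read at 480/540 nm.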
# [2] = biological target: Endonuclease 4 (Escherichia coli (strain K12)) (UniProt P0A6C1); experiment: Counterscreen for APE1 Inhibitors: qHTS Validation Assay for Inhibitors of Endonuclease IV (AID 1708); further: on the % scale 0 is the no-effect control and ±100 the full control effect
# In short: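 2 nM enzyme was preincubated with compounds for 15 min at room temperature in 50 mM Tris-HCl pH 7.5, 50 mM NaCl, 2 mM MgCl2, 1 mM DTT, 0.01% Tween-20. 50 nM THF-abasic TAMRA/BHQ-2 duplex substrate started the reaction.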
# [3] = qHTS for differential inhibitors of proliferation of Plasmodium falciparum line 7G8 (AID 1815);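 further: potency means the concentration at half of the fitted maximal effect; parasite growth measured after three days of incubation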
# [4] = qHTS for differential inhibitors of proliferation of Plasmodium falciparum line GB4 (AID 1816); conditions: Potency: Plasmodium falciparum GB4 proliferation inhibition;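 further: potency means the concentration at half of the fitted maximal effect; parasite growth measured after 72 h incubation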
# [5] = qHTS for differential inhibitors of proliferation of Plasmodium falciparum line 3D7 (AID 1876); further: potency means the concentration at half of the fitted maximal effect
# [6] = qHTS for differential inhibitors of proliferation of Plasmodium falciparum line D10 (AID 1877);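 further: potency means the concentration at half of the fitted maximal effect; parasites grown with compound for 72 h before DNA staining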
# [7] = qHTS for differential inhibitors of proliferation of Plasmodium falciparum line Dd2 (AID 1882); conditions: Potency: Plasmodium falciparum Dd2 proliferation inhibition; further: potency means the concentration at half of the fitted maximal effect; nearly all actives have a fitted effect of over 65% in size
# In short: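 SYBR Green I DNA fluorescence read-out, ex 485/em 535 nm. Signals were normalized to 0.29 uM artemisinin and DMSO wells, then corrected using vehicle-only plates flanking each stack. Parasite growth ran 72 h in erythrocytes before lysis.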
# [8] = qHTS for differential inhibitors of proliferation of Plasmodium falciparum line W2 (AID 1883); conditions: Potency: Plasmodium falciparum W2 proliferation inhibition;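 further: potency means the concentration at half of the fitted maximal effect; parasites grown with compound for 72 h before lysis and staining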
# [9] = qHTS for differential inhibitors of proliferation of Plasmodium falciparum line HB3 (AID 1886); conditions: Potency: Plasmodium falciparum HB3 proliferation inhibition;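 further: potency means the concentration at half of the fitted maximal effect; parasites grown with compound for 72 h before SYBR Green readout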
# [10] = biological target: ATP-dependent DNA helicase Q1 (Homo sapiens) (UniProt P46063); experiment: qHTS Validation Assay for Inhibitors of RecQ-Like Dna Helicase 1 (RECQ1) (AID 2353);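 further: plate controls were DMSO vehicle for no effect and enzyme-free control for full effect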
# ATP-dependent DNA helicase Q1 (Homo sapiens), sequence (P46063 whole entry, looked up): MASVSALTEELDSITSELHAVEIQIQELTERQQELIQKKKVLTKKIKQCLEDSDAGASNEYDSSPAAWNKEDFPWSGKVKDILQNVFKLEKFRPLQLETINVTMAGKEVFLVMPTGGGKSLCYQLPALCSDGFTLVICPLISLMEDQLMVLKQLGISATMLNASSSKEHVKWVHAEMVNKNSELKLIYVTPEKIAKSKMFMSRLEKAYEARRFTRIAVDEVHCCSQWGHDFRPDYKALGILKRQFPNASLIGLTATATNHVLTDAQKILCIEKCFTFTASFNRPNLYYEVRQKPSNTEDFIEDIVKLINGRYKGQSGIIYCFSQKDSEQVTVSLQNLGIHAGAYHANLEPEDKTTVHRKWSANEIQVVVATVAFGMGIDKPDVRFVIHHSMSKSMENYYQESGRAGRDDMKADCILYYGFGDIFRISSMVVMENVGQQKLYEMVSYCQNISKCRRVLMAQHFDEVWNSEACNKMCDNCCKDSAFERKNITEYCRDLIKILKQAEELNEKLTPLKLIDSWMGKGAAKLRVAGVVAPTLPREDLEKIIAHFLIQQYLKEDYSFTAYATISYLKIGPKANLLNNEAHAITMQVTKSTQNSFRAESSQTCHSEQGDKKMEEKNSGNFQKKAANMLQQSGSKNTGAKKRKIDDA
# In short: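 50 nM RECQ1T1 preincubated 15 min with compound in Tris pH 8.0 buffer with MgCl2, DTT, Tween-20 and 2.5 ug/ml poly(dI-dC); started with 200 nM TAMRA/BHQ-2 forked duplex and 2 mM ATP. Unwinding read as fluorescence (525/598 nm), two reads 2 h apart.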
# [11] = Validation screen for inhibitors of Lassa infection (AID 463096; calls by dose curve; further: potency means the concentration at half of the fitted maximal effect)
# [12] = Validation screen for small molecules that induce DNA re-replication in MCF 10A normal breast cells (AID 463097); further: potency means the concentration at half of the fitted maximal effect; nearly all actives have a fitted effect of over 60% in size
# In short: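 Following 48 hr compound incubation (37 C, 5% CO2), MCF 10A cells receive Hoechst for 40 min at 37 C. Nuclei are then scanned (excitation 405 nm, emission 500-530 nm) for total fluorescence intensity.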
# [13] = Quantitative high throughput screen for delayed death inhibitors of the malarial parasite plastid, 48 hour incubation (AID 488752); further: potency means the concentration at half of the fitted maximal effect; nearly all actives have a fitted effect of over 65% in size
# In short: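 Erythrocytes infected with P. falciparum carrying an integrated firefly luciferase reporter (2% hematocrit, 0.1% parasitemia final) were exposed to compounds in RPMI 1640/0.5% Albumax for 48 h at 37 C, 5% CO2. Growth inhibition was scored as reduced luminescence.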
# [14] = biological target: Thyrotropin receptor (Homo sapiens) (UniProt P16473); experiment: qHTS Assay for Antagonists of the Thyroid Stimulating Hormone Receptor (AID 488980); further: series mostly up to about 58 µM; 0% is about no effect
# Thyrotropin receptor (Homo sapiens), sequence (P16473 whole entry, looked up): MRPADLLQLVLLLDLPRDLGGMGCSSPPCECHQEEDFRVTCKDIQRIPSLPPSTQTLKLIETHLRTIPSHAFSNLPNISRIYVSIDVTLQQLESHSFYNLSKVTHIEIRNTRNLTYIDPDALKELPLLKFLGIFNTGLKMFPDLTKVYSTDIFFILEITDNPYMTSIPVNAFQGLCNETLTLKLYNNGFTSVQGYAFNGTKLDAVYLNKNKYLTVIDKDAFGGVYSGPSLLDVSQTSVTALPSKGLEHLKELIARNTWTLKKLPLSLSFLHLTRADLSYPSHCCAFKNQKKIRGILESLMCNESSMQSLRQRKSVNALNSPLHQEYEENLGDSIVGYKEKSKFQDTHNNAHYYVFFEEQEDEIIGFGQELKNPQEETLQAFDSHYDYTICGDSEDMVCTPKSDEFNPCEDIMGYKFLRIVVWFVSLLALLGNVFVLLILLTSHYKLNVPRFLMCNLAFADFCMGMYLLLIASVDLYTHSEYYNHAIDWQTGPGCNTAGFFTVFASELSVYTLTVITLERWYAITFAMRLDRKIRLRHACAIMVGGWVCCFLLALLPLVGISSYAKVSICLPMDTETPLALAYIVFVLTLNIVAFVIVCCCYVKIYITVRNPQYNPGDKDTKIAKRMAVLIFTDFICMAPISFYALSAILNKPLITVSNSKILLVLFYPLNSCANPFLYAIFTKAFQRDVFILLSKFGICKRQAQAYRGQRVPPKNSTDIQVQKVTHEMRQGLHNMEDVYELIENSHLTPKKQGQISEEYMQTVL
# In short: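 Inhibition of TSH-stimulated cAMP accumulation was quantified by homogeneous time-resolved FRET in TSHR-transfected HEK293 cells. Agonist: TSH, 4 nM final (EC80).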
# [15] = biological target: Thyrotropin-releasing hormone receptor (Homo sapiens) (UniProt P34981); experiment: qHTS for Small Molecule Agonists and Allosteric Enhancers of Human TRH Receptor: Validation Screen for Agonists (AID 493127;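 active means calcium activation more than 3 SD above the typical response in the agonist read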;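 further: intracellular calcium rise by fluo-8 fluorescence before TRH EC20 addition; 0% is about no effect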); conditions: TRH receptor agonist cell assay; at 2 µM; stronger effect = higher value
# Thyrotropin-releasing hormone receptor (Homo sapiens), sequence (P34981 whole entry, looked up): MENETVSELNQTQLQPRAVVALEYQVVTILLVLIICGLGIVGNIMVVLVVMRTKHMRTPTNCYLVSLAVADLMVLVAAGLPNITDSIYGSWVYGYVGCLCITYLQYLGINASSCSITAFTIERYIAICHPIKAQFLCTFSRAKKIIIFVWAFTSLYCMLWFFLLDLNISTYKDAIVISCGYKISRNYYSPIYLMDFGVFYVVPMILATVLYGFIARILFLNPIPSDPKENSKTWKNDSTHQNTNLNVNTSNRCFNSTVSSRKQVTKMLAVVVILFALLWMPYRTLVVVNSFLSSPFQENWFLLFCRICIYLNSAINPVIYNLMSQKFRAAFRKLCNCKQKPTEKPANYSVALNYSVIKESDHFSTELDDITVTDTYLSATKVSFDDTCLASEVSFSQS
# In short: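 TRHR-expressing cells were plated overnight in serum-containing medium, then loaded with fluo-8 calcium dye at room temperature for 30 min–1.5 h. After a 10 s baseline, compound was pin-transferred and calcium fluorescence (ex 480/em 530) read kinetically for agonist response.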
# [16] = biological target: Galactokinase (Homo sapiens) (UniProt P51570); experiment: qHTS Validation Assay for Inhibitors of Human Galactokinase (GALK) (AID 493189); further: 0% is about no effect
# Galactokinase (Homo sapiens), sequence (P51570 whole entry, looked up): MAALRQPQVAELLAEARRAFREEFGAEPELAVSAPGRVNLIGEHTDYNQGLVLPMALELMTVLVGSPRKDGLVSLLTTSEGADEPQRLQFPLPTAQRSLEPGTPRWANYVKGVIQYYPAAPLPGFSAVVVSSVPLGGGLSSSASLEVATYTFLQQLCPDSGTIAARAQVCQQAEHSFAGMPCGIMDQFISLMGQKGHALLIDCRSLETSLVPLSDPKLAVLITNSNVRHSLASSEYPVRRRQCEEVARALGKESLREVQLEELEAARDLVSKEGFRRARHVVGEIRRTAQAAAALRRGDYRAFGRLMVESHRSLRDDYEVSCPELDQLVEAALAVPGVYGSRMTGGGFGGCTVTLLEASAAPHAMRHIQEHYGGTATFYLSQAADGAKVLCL
# In short: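 Enzyme activity is inferred from ATP consumption: human GALK phosphorylates galactose (100 uM) using 35 uM ATP for 1 h at room temperature, and luciferase-based Kinase-Glo Plus reports unconsumed ATP.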
# [17] = Validation screen for small molecules that induce DNA re-replication in SW480 colon adenocarcinoma cells (AID 504364); further: 0% is about no effect
# In short: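 SW480 cells seeded at 250 per well were exposed to compound or DMSO for 48 hr at 37 C, 5% CO2, then stained with Hoechst for 40 min. DNA content per nucleus was imaged (405 nm ex, 500-530 nm em).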
compound,measurement,setting,value
C/C=C(/C)C(=O)O[C@H]1C(C)=C2C([C@@H]1OC(=O)CCCCCCC)[C@@](C)(OC(C)=O)C[C@@H](OC(=O)CCC)[C@@]1(O)[C@H]2OC(=O)[C@@]1(C)O (some centres not stated),outcome,[1],inactive
same,Potency,[2],inactive
same,Potency,[3],4.47 µM (active)
same,Potency,[4],3.16 µM (active)
same,Potency,[5],4.47 µM (active)
same,Potency,[6],10 µM (active)
same,Potency,[7],8.91 µM (active)
same,Potency,[8],3.55 µM (active)
same,Potency,[9],10 µM (active)
same,outcome,[10],inactive
same,Potency,[11],3.16 µM (active)
same,Potency,[12],6.31 µM (active)
same,Potency,[13],2.94 µM (active)
same,outcome,[14],inactive
same,activation,[15],37.9% (active)
same,outcome,[16],inactive
same,outcome,[17],inactive
